The record followed here is PubChem BioAssay.

Broadly, the inhibition is the change of the read-out against control, counted positive when it falls.

Calls of active or inactive are those of the source.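 Rule for the calls, unless noted: active = inhibition above 50%, about 3 SD of the validation set; inactive = the rest.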

A short description of test [1]: reduced mouse 2C T cell binding to pMHC/ICAM-1 vesicles – MLPCN validation set, flow cytometry, LFA-1/ICAM-1 modulator project, pilot screen (AID 2523;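 active = response below a set limit, under 55% cells CD8-positive and vesicle-bound, and CD8 cells' 90th-percentile brightness under 279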;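 for vesicle binding response: mean PE anti-B7-1 fluorescence of CD8+ cells relative to row control; 100% = QL9-loaded vesicles with DMSO vehicle in the same plate row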). The conditions noted are these: 2C mouse CD8+ T cells, at 7 µM, stronger effect = lower value; double positive events: measured here: CD8+/vesicle+ event percentage. On the technique in general: In flow cytometry, cells or beads pass a laser one at a time.

The target in test [2] is Integrin beta-1 (Homo sapiens) + Integrin alpha-4 (Homo sapiens) (UniProt P13612+P05556). In words: alpha4beta1 integrin LIBS antibody binding reduction – U937 cells, HUTS-21 mAb, flow cytometry, validation set, VLA-4 allosteric modulator project, pilot screen (AID 2674).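 Note: antibody binding induced by the VLA-4 ligand LDV present at three times its Kd; 0% = LDV ligand with antibody and no compound and 100% = antibody without LDV.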 The following applies: HUTS-21 LIBS mAb binding, at 6.7 µM, stronger effect = higher value, binding induced by LDV ligand.
Chain of Integrin beta-1 (Homo sapiens) + Integrin alpha-4 (Homo sapiens) (P05556 whole entry, looked up): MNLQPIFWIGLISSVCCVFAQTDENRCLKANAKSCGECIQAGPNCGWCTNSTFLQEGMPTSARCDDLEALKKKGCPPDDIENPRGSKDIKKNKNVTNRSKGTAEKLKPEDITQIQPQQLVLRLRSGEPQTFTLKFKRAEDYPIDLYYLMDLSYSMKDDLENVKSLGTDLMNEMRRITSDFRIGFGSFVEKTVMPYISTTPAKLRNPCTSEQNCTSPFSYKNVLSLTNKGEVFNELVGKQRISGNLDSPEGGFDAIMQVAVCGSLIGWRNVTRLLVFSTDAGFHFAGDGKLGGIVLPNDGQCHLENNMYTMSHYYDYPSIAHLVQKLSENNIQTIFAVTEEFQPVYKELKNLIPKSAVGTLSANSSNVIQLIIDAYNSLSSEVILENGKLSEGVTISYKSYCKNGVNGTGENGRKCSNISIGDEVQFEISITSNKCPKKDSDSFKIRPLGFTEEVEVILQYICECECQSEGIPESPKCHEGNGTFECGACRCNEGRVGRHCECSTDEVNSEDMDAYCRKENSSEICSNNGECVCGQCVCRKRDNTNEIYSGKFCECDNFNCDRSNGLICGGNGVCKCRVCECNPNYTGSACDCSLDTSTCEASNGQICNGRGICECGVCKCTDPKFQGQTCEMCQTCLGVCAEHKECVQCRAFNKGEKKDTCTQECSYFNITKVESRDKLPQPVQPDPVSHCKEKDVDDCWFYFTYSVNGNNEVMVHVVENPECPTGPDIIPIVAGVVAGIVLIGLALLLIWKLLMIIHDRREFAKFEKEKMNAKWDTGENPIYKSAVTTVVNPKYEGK
Chain of Integrin beta-1 (Homo sapiens) + Integrin alpha-4 (Homo sapiens) (P13612 whole entry, looked up): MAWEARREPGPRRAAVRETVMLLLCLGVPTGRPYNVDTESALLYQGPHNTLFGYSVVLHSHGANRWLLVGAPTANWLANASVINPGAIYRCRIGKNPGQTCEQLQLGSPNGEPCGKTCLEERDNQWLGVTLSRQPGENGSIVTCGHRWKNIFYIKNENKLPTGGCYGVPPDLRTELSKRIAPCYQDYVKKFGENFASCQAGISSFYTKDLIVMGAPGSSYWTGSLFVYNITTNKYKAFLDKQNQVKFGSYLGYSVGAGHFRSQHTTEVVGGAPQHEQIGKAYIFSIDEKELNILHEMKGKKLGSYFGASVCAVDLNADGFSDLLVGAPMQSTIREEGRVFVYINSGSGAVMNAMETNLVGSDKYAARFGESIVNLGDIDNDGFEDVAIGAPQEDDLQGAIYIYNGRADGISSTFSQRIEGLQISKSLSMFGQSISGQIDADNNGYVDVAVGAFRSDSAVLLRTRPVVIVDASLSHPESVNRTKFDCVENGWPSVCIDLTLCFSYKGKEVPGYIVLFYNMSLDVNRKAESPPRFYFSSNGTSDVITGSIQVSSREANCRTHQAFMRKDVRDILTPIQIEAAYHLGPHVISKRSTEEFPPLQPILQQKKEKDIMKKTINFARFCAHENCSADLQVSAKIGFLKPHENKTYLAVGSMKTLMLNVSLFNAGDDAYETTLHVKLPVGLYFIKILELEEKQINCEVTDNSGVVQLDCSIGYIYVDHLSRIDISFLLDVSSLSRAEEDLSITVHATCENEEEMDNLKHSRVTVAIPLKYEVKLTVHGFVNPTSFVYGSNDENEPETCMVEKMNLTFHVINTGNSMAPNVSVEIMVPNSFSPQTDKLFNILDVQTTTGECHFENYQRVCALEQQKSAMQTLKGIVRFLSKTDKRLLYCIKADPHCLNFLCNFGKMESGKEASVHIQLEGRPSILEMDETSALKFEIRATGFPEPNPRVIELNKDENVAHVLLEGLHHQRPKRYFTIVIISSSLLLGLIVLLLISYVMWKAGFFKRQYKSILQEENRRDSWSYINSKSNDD

Test [3] in a line: calorie-restriction mimetic ROS inhibitors, yeast – validation compound set, pilot screen (AID 2706;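 active = superoxide response below 65% of plate, a cut near 3 SD across the whole screen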;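 note: yeast exposed to compound for one week at 30 degrees C before staining; 100% = mean of all compound wells on the same plate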). The following applies: S. cerevisiae aging, superoxide DHE fluorescence; at 10 µM, stronger effect = lower value.
Test [4] deals with Beta-adrenergic receptor kinase 1 (Homo sapiens) (UniProt P25098). The experiment in a line: GRK2 binders displacing RNA aptamer, biochemical, validation, human GRK2, bead flow cytometry (AID 488806;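 active = aptamer binding inhibition above 30%, about 3 SD of noise from non-fluorescent compounds; inactive = inhibition at or below 30%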). The conditions noted are these: bead-bound GRK2, FAM-aptamer displacement, at 10 µM, stronger effect = higher value.
Chain of Beta-adrenergic receptor kinase 1 (Homo sapiens) (P25098 whole entry, looked up): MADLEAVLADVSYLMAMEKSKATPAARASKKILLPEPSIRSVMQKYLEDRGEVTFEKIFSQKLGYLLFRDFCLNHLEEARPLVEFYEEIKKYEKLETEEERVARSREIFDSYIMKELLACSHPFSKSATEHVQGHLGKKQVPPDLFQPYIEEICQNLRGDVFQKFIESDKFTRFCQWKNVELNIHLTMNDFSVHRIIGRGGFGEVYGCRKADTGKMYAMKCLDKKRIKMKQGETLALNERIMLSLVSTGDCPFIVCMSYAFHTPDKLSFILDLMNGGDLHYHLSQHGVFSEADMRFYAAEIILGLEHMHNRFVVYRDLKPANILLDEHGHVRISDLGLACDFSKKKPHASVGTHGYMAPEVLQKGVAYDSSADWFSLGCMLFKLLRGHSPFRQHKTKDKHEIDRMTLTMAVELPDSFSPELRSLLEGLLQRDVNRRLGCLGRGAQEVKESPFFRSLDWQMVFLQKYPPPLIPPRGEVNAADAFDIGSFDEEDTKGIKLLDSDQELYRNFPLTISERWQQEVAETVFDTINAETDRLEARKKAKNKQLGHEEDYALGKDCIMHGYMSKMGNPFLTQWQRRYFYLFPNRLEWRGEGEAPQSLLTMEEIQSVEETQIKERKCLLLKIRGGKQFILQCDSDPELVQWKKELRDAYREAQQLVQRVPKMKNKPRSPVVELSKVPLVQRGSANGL
The target in test [5] is Beta-2 adrenergic receptor (Homo sapiens) (UniProt P07550). The experiment in a line: agonist-induced loss of surface beta2AR – cell-based, FAP fluorogen, flow cytometry, validation set, pilot screen (AID 504459;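 active = percent response above 42, roughly 3 SD of non-fluorescent test compounds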;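 note: agonist-driven loss of surface beta2AR via internalization measured by FAP dye flow cytometry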). The following applies: Am2.2-beta2AR cells, at 10 µM, stronger effect = higher value.
Chain of Beta-2 adrenergic receptor (Homo sapiens) (P07550 whole entry, looked up): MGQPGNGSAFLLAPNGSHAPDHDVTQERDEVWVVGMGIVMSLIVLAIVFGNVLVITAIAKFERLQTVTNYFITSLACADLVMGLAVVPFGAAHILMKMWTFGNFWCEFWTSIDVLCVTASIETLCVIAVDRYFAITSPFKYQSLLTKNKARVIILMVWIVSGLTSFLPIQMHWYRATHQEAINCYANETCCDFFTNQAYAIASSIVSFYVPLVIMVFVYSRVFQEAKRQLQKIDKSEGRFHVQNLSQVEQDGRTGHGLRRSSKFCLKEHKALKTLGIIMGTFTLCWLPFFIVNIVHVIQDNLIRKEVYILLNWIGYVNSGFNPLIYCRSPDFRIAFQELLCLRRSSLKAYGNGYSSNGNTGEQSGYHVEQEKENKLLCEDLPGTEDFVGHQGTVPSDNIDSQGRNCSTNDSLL
Test [6] addresses AP-2 complex subunit beta (Homo sapiens) (UniProt P63010). In words: beta-arrestin/AP2 interaction blockers – biochemical, validation set, GST-AP2 beads, flow cytometry, pilot screen (AID 504541;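 active = inhibition above 54%, about 3 SD of non-fluorescent compounds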;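 note: AP2 carries R879A mutation and is captured from E. coli lysate; bead-bound FITC arrestin peptide fluorescence measuring arrestin peptide binding to AP2; 0% = DMSO wells and 100% = excess unlabeled arrestin peptide control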). The following applies: FITC arrestin peptide, at 10 µM, stronger effect = higher value, AP2 beta2 appendage fragment, R879A mutant.
Test [7] is described as follows: cytosolic pH regulators acting via V-ATPase – S. cerevisiae, pHLuorin, HTS validation (AID 504600; in the data active = response above about 15%;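 note: plate controls were DMSO for no effect and reference compound for full effect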). The conditions noted are these: V-ATPase proton transport, at 10 µM, stronger effect = higher value.
For test [8], the system named is anti-desmoglein-3 scFv antibody binding to human DSG3. The experiment in a line: blockers of pathogenic pemphigus antibody–desmoglein-3 binding – biochemical, validation compound set, bead-based, flow cytometry, pilot screen (AID 588368;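 active = binding below the plate cutoff, the plate median minus 3 SD, with a reading above zero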;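 note: signal is the median channel fluorescence of bead-bound GFP antibody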). The following applies: Protein G beads, DSG3-Fc, scFv-GFP binding, at 10 µM, stronger effect = lower value.
Test [9] can be described thus: Nile Red efflux blockade in pump-expressing yeast – validation compound set, multiplex, phenotypic, pilot screen (AID 588506;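 active = efflux inhibition above 0.42, the validation set average plus 4 SD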;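 note: Nile Red retained in cells so higher fluorescence means more efflux inhibition; 0 = negative control wells and 1 = enniatin B 25 µM full block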). The following applies: S. cerevisiae pump-expressing triplex, Nile Red efflux flow cytometry; at 10 µM; stronger effect = higher value; the pumps come from Candida albicans.
Test [10] deals with ATP-binding cassette sub-family B member 6 (Homo sapiens) (UniProt Q9NP58). The experiment in a line: blockers of ABCB6-driven porphyrin uptake – K562-ABCB6 cells, flow cytometry, validation set, pilot screen (AID 588550;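 active = inhibition above the screen-wide mean plus 3 SD, about 51%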;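 note: 0% = DMSO wells and 100% = benzethonium chloride 70 µM positive control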). The conditions noted are these: K562-ABCB6 porphyrin accumulation, 1 h, at 10 µM, stronger effect = higher value.
Chain of ATP-binding cassette sub-family B member 6 (Homo sapiens) (Q9NP58 whole entry, looked up): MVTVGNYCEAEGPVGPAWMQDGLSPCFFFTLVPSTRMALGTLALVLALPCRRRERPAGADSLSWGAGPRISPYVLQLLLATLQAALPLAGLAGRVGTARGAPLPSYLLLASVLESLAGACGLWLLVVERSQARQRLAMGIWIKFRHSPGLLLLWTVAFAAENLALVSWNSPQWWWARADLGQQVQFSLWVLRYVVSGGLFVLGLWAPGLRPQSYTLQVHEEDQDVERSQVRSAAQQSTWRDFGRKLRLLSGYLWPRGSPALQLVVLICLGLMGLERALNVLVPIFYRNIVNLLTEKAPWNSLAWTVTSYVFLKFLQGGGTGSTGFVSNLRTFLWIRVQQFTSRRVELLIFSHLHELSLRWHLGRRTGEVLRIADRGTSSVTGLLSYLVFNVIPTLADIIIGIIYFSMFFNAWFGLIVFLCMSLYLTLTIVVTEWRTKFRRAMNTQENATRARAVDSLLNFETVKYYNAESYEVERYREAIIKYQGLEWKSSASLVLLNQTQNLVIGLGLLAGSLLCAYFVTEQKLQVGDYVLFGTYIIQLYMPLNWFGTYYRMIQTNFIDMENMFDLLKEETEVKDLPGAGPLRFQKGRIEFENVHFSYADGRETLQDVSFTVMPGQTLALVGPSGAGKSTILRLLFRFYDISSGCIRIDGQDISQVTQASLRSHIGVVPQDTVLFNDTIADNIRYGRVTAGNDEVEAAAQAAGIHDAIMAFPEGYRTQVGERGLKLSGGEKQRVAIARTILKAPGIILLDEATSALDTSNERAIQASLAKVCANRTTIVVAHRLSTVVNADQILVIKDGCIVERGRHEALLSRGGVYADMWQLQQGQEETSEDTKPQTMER
Test [11] in a line: AML differentiation inducers, ER-HoxA9 marrow cells – cell-based, GFP/MAC1 double positive, flow cytometry, validation set, primary screen (AID 588685;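 active = differentiation response of at least 50%, scaled between solvent and reference control, from cells with both markers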;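 note: compound exposure lasts four days before antibody staining and flow analysis; 0% = DMSO wells and 100% = 5 µM fulvestrant positive control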). The conditions noted are these: stronger effect = higher value, normalized: vehicle 0, fulvestrant 100.

Chain of AP-2 complex subunit beta (Homo sapiens) (P63010 whole entry, looked up, the tested form may be a part, one chain of several): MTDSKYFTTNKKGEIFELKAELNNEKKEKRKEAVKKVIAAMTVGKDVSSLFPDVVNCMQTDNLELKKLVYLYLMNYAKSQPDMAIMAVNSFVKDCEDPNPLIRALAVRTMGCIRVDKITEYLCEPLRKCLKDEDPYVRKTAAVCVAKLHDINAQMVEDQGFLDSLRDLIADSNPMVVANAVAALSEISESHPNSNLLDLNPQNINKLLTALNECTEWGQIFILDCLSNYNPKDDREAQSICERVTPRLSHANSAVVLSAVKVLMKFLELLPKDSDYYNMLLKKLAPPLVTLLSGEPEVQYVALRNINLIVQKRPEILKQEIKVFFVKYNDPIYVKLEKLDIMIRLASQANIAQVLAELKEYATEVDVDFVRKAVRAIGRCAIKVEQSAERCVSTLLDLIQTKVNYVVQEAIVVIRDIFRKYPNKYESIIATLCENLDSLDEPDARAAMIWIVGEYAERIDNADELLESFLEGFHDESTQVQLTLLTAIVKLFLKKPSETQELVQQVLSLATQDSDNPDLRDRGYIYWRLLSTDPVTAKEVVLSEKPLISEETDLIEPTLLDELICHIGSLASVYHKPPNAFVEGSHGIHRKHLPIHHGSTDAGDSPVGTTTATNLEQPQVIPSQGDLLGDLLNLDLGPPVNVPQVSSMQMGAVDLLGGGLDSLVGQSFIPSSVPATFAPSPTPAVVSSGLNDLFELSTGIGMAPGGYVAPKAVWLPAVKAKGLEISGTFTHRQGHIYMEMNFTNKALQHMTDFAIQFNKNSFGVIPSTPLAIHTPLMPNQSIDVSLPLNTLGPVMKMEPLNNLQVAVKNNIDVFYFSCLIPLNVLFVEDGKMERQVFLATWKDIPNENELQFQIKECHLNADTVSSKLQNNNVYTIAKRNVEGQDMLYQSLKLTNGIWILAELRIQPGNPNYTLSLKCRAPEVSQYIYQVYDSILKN

`CC(C)(C)c1ccc(C(O)CCCN2CCC(C(O)(c3ccccc3)c3ccccc3)CC2)cc1` (configuration not stated) returned a double positive events in [1] of 64.6%. The vesicle binding response in [1] was 199% (inactive). For the same compound, the results for the inhibition in [2], in test [6] and in test [10] were 38.9% (inactive), 2.19% (inactive) and 10% (inactive), respectively. Further, the superoxide response (% of plate) in [3] was 54.7% (active). Also, the aptamer binding inhibition in test [4] was -1% (inactive). Besides, the values for the response in [5] and in test [7] were 74.7% (active) and 16.5% (active), respectively. The binding (% of control) in test [8] is 112% (inactive). The efflux inhibition (fraction of control) in [9] was 0.59 (active). Moreover, the differentiation response in test [11] was 0.92% (inactive).

Consider `C[C@H]1O[C@H]1P(=O)(O)O`, for which the double positive events in [1] came to 66.2%. Further, the vesicle binding response in test [1] is 197% (inactive). Further, the inhibition was 15.1% (inactive) in [2], 6.72% (inactive) in [6] and 9% (inactive) in [10]. Moreover, the superoxide response (% of plate) in test [3] was 95.9% (inactive). In addition, in [4], the aptamer binding inhibition is 5% (inactive). The response in test [5] is -11.7% (inactive); in [7], 17.1% (active). The binding (% of control) in test [8] is 103% (inactive). Also, the efflux inhibition (fraction of control) in test [9] is -0.09 (inactive). The differentiation response in test [11] was 12.8% (inactive).

`O=C(C1CCCCC1)N1CC(=O)N2CCc3ccccc3C2C1` (configuration not stated) showed a double positive events in test [1] of 61.4%. Moreover, the vesicle binding response in test [1] was 225% (inactive). In addition, the values for the inhibition in [2], in [6] and in [10] were -2.82% (inactive), -1.09% (inactive) and 3% (inactive), respectively. The superoxide response (% of plate) in test [3] is 109% (inactive). The aptamer binding inhibition in [4] was 1% (inactive). In addition, the response in test [5] was -15.4% (inactive); in [7] it was -5.39% (inactive). The binding (% of control) in [8] was 101% (inactive). Further, in test [9], the efflux inhibition (fraction of control) was 0 (inactive). In test [11], the differentiation response is 29.5% (inactive).

`CNc1nc(Nc2ccccc2)nc(OCC(F)(F)F)n1` showed a double positive events in test [1] of 64.8%. In addition, the vesicle binding response in [1] was 135% (inactive). Further, the inhibition in [2] is 6.95% (inactive); in test [6] it was 44.3% (inactive); in test [10], -3% (inactive). Also, the superoxide response (% of plate) in test [3] is 98.2% (inactive). The aptamer binding inhibition in test [4] is -3% (inactive). Besides, the response in test [5] was -3.68% (inactive); in [7], -7.15% (inactive). In addition, the binding (% of control) in test [8] is 101% (inactive). Moreover, in [9], the efflux inhibition (fraction of control) is -0.185 (inactive). Also, the differentiation response in test [11] was 4.2% (inactive).

Consider `Fc1cc(F)cc(NC(=S)NCCCN2CCOCC2)c1`, for which, in test [1], the double positive events was 59.3%. The vesicle binding response in [1] was 214% (inactive). The inhibition in test [2] is 5.69% (inactive); in test [6], -3.24% (inactive); in test [10], 2% (inactive). Moreover, the superoxide response (% of plate) in test [3] is 80.8% (inactive). For the same compound, in test [4], the aptamer binding inhibition is -5% (inactive). Besides, the response in [5] was -24.3% (inactive); in test [7] it was 4.35% (inactive). The binding (% of control) in test [8] is 107% (inactive). Moreover, the efflux inhibition (fraction of control) in [9] was -0.13 (inactive). Also, the differentiation response in test [11] is 0.92% (inactive).

`Cc1cccc(N2C(=O)C3C(c4ccccc4)OC4(C(=O)c5ccccc5C4=O)C3C2=O)c1` (configuration not stated) yielded a double positive events in test [1] of 56.8%. Moreover, the vesicle binding response in test [1] was 143% (inactive). Besides, the inhibition in test [2] was -5.89% (inactive); in test [6], 6.34% (inactive); in [10], 5% (inactive). The superoxide response (% of plate) in [3] was 110% (inactive). Besides, the aptamer binding inhibition in [4] was 3% (inactive). For the same compound, the response in test [5] is 1.5% (inactive); in [7] it was -0.37% (inactive). Also, the binding (% of control) in test [8] was 104% (inactive). Moreover, the efflux inhibition (fraction of control) in test [9] was 0.33 (inactive). Also, the differentiation response in [11] is -12% (inactive).
